Laboratory results as given in PubChem BioAssay.
Results filed as inconclusive are left out. Calls of active or inactive are those of the source.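 The calls were made as follows, unless noted: active = aptamer binding inhibition above 30%, about 3 SD of noise from non-fluorescent compounds; inactive = inhibition at or below 30%.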

Experiments:
[1] = yeast TOR pathway RPL19A-GFP modulators, primary screen, cell-based, S. cerevisiae, multiplex flow cytometry (AID 1862; in the data active = percent of DMSO control GFP below about 86%;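 also: lower values mimic rapamycin by blocking the RPL19A rise seen in DMSO cells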); details: S. cerevisiae RPL19A-GFP strain, flow cytometry fluorescence, 3 h; at 10 µM; stronger effect = lower value
[2] = modulators of MEP2-GFP levels in yeast, primary screen, S. cerevisiae, multiplex flow cytometry (AID 1867;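 active = GFP response, as percent of the DMSO control, above the screen-wide mean plus 3 SD, about 139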;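 also: median GFP channel fluorescence of barcode-gated MEP2-GFP cells measured by flow cytometry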); details: S. cerevisiae MEP2-GFP strain, 3 h, at 10 µM, stronger effect = higher value, 100% means same as DMSO wells
[3] = modulators of CIT2-GFP expression in yeast, primary screen, S. cerevisiae, GFP fusion, multiplex flow cytometry (AID 1870;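 active = percent response above a set limit, the screen-wide mean plus 3 SD, cut at about 130% in these data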;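 also: barcoded CIT2-GFP strain pooled with four other GFP strains with rapamycin as positive control; median GFP fluorescence per well over plate mean of DMSO wells so 100% = DMSO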); details: 3 h, at 10 µM, stronger effect = higher value
[4] = modulators of LAP4-GFP expression in yeast, primary screen, S. cerevisiae, multiplex flow cytometry (AID 1873;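 active = GFP signal, as percent of the solvent control, above the screen mean plus 3 SD, about 149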); details: 3 h, at 10 µM, stronger effect = higher value
[5] = inhibitors of CD8+ T cell-vesicle binding, pilot screen, LFA-1/ICAM-1 modulator project, MLPCN validation set, flow cytometry (AID 2523;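 active = response below a set limit, under 55% cells CD8-positive and vesicle-bound, and CD8 cells' 90th-percentile brightness under 279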;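 as to vesicle binding response: mean PE anti-B7-1 fluorescence of CD8+ cells relative to row control; 100% = QL9-loaded vesicles with DMSO vehicle in the same plate row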); details: 2C mouse CD8+ T cells, at 7 µM, stronger effect = lower value; double positive events: measured here: CD8+/vesicle+ event percentage
[6] = molecular target: Integrin beta-1 (Homo sapiens) + Integrin alpha-4 (Homo sapiens) (UniProt P13612+P05556); experiment: inhibition of HUTS-21 binding to VLA-4, pilot screen, VLA-4 allosteric modulator project, U937 cells, HUTS-21 mAb, flow cytometry, validation set (AID 2674;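 active = inhibition above 50%, about 3 SD of the validation set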;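 also: antibody binding induced by the VLA-4 ligand LDV present at three times its Kd; 0% = LDV ligand with antibody and no compound and 100% = antibody without LDV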); details: HUTS-21 LIBS mAb binding, at 6.7 µM, stronger effect = higher value, binding induced by LDV ligand
Chain of Integrin beta-1 (Homo sapiens) + Integrin alpha-4 (Homo sapiens) (P05556 whole entry, looked up): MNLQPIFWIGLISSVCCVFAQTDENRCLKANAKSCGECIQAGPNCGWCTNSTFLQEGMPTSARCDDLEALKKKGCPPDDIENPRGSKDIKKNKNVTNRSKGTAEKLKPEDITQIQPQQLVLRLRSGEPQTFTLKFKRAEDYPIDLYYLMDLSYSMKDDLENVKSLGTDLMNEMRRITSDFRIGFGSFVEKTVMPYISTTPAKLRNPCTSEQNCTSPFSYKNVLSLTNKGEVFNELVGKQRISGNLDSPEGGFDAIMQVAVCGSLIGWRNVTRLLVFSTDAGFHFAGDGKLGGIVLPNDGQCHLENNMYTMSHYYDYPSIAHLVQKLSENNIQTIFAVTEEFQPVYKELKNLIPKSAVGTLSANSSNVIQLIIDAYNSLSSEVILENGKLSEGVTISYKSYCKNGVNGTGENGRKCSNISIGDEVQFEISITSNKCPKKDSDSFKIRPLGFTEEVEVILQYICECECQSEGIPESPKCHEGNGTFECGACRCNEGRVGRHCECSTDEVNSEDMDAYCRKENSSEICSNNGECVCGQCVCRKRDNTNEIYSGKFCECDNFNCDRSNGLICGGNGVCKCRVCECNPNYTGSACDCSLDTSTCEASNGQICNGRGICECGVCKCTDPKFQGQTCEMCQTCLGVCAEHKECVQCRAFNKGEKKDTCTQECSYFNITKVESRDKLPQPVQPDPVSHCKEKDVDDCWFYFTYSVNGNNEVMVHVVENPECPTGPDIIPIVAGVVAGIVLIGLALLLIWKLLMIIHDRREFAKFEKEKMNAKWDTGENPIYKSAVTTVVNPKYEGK
Chain of Integrin beta-1 (Homo sapiens) + Integrin alpha-4 (Homo sapiens) (P13612 whole entry, looked up): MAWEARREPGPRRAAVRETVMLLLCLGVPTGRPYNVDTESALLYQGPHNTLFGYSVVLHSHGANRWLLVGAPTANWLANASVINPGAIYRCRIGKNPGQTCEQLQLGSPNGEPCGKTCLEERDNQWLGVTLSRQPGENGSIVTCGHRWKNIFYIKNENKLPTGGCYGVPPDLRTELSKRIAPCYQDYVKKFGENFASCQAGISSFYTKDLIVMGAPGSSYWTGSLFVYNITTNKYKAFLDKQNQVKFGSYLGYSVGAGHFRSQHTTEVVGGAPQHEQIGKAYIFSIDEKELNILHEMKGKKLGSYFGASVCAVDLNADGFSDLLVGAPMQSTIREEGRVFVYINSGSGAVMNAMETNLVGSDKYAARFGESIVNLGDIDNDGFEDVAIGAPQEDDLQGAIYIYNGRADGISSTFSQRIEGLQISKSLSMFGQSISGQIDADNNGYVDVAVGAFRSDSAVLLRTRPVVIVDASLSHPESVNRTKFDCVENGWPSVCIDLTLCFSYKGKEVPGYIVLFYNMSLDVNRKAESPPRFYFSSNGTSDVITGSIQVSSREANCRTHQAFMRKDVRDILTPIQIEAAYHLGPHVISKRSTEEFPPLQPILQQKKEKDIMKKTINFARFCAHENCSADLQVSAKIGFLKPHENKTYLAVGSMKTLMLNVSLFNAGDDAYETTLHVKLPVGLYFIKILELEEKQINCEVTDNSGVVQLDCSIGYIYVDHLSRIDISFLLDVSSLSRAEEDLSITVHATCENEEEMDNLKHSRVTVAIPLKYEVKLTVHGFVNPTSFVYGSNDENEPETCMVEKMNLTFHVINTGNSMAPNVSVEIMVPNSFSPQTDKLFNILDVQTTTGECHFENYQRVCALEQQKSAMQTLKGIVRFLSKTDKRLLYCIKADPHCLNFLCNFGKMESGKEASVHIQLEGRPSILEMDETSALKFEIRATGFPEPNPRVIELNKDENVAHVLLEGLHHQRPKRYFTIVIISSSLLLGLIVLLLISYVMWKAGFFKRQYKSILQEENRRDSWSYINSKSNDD

[7] = molecular target: Beta-adrenergic receptor kinase 1 (Homo sapiens) (UniProt P25098); experiment: GRK2 binders displacing RNA aptamer, biochemical, validation, human GRK2, bead flow cytometry (AID 488806); details: bead-bound GRK2, FAM-aptamer displacement, at 10 µM, stronger effect = higher value
Chain of Beta-adrenergic receptor kinase 1 (Homo sapiens) (P25098 whole entry, looked up): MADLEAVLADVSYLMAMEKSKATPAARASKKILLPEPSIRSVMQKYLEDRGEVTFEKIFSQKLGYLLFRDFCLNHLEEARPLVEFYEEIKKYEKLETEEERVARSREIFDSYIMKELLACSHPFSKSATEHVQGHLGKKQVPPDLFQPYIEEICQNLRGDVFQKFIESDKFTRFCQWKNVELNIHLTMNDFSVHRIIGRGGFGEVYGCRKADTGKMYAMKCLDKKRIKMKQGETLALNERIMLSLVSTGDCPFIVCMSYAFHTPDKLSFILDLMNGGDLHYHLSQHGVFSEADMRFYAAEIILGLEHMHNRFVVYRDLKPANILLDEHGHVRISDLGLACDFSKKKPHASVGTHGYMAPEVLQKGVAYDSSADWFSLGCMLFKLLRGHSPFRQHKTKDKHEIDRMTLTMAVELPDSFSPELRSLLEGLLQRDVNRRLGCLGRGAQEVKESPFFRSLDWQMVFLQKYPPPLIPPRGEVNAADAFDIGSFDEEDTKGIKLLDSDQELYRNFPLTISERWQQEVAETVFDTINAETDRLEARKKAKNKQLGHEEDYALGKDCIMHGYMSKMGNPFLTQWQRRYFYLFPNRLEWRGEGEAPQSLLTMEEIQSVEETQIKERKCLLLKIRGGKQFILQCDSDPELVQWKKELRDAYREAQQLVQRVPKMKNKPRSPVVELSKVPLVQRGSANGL

[8] = molecular target: Beta-2 adrenergic receptor (Homo sapiens) (UniProt P07550); experiment: beta2AR agonists driving receptor internalization, pilot screen, cell-based, FAP fluorogen, flow cytometry, validation set (AID 504459;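 active = percent response above 42, roughly 3 SD of non-fluorescent test compounds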;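 also: agonist-driven loss of surface beta2AR via internalization measured by FAP dye flow cytometry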); details: Am2.2-beta2AR cells, FAP surface receptor flow cytometry; at 10 µM; stronger effect = higher value
Chain of Beta-2 adrenergic receptor (Homo sapiens) (P07550 whole entry, looked up): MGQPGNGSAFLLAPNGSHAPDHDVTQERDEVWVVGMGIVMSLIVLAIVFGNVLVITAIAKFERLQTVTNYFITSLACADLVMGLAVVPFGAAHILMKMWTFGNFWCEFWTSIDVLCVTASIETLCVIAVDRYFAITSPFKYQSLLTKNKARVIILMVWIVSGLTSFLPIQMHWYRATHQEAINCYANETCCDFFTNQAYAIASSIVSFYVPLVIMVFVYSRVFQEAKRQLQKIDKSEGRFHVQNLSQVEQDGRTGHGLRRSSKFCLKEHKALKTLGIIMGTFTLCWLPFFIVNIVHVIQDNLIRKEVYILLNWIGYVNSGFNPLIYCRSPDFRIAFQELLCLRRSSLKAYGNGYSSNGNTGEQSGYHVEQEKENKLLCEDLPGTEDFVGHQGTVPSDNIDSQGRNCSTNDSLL

[9] = molecular target: AP-2 complex subunit beta (Homo sapiens) (UniProt P63010); experiment: inhibitors of arrestin peptide binding to AP2, pilot screen, biochemical, validation set, GST-AP2 beads, flow cytometry (AID 504541;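 active = inhibition above 54%, about 3 SD of non-fluorescent compounds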;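 also: AP2 carries R879A mutation and is captured from E. coli lysate; bead-bound FITC arrestin peptide fluorescence measuring arrestin peptide binding to AP2; 0% = DMSO wells and 100% = excess unlabeled arrestin peptide control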); details: FITC arrestin peptide, at 10 µM, stronger effect = higher value, AP2 beta2 appendage fragment, R879A mutant
Chain of AP-2 complex subunit beta (Homo sapiens) (P63010 whole entry, looked up, the tested form may be a part, one chain of several): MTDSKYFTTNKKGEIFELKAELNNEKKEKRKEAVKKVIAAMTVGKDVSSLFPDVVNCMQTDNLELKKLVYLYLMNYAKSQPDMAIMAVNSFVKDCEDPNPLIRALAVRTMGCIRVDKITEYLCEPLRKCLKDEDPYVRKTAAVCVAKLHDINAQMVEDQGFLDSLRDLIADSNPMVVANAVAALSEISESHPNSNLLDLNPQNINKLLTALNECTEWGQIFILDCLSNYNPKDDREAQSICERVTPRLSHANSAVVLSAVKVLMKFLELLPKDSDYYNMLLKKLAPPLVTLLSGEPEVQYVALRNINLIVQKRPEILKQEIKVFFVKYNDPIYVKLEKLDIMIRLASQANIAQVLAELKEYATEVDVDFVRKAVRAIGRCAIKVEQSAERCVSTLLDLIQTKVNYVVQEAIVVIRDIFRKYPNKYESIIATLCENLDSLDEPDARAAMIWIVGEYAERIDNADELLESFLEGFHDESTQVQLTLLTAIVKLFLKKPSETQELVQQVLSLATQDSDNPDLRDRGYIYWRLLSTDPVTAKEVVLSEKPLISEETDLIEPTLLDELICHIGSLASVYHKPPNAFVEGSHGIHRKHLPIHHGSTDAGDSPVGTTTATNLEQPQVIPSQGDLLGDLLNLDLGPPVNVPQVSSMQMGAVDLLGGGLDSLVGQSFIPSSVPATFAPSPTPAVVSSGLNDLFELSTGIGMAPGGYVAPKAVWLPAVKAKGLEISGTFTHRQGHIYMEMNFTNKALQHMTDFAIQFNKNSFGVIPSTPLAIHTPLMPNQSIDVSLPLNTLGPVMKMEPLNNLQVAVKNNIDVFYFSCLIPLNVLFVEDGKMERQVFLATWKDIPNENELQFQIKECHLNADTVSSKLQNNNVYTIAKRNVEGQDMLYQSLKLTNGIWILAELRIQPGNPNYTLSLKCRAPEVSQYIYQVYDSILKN

[10] = yeast V-ATPase proton transport modulators, S. cerevisiae, pHLuorin, HTS validation (AID 504600; in the data active = response above about 15%;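 also: plate controls were DMSO for no effect and reference compound for full effect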); details: S. cerevisiae pHLuorin cytosolic pH, at 10 µM, stronger effect = higher value
[11] = system: anti-desmoglein-3 scFv antibody binding to human DSG3; experiment: inhibitors of anti-DSG3 scFv binding to DSG3, pilot screen, biochemical, validation compound set, bead-based, flow cytometry (AID 588368;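 active = binding below the plate cutoff, the plate median minus 3 SD, with a reading above zero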;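 also: signal is the median channel fluorescence of bead-bound GFP antibody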); details: Protein G beads, DSG3-Fc, scFv-GFP binding, at 10 µM, stronger effect = lower value
[12] = inhibitors of fungal efflux pumps CDR1, CDR2, MDR1, pilot screen, validation compound set, multiplex, phenotypic (AID 588506;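 active = efflux inhibition above 0.42, the validation set average plus 4 SD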;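 also: Nile Red retained in cells so higher fluorescence means more efflux inhibition; 0 = negative control wells and 1 = enniatin B 25 µM full block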); details: S. cerevisiae pump-expressing triplex, Nile Red efflux flow cytometry; at 10 µM; stronger effect = higher value; the pumps come from Candida albicans
[13] = promoters of myeloid differentiation in arrested cells, primary screen, cell-based, GFP/MAC1 double positive, flow cytometry, validation set (AID 588685;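 active = differentiation response of at least 50%, scaled between solvent and reference control, from cells with both markers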;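 also: compound exposure lasts four days before antibody staining and flow analysis; 0% = DMSO wells and 100% = 5 µM fulvestrant positive control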); details: ER-HoxA9 marrow cells, stronger effect = higher value, normalized: vehicle 0, fulvestrant 100
[14] = superoxide lowering in aged yeast cells, pilot screen, validation compound set (AID 2706;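 active = superoxide response below 65% of plate, a cut near 3 SD across the whole screen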;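 also: yeast exposed to compound for one week at 30 degrees C before staining; 100% = mean of all compound wells on the same plate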); details: S. cerevisiae aging, superoxide DHE fluorescence; at 10 µM, stronger effect = lower value
[15] = molecular target: ATP-binding cassette sub-family B member 6 (Homo sapiens) (UniProt Q9NP58); experiment: ABCB6 transporter inhibitors, pilot screen, K562-ABCB6 cells, flow cytometry, validation set (AID 588550;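 active = inhibition above the screen-wide mean plus 3 SD, about 51%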;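 also: 0% = DMSO wells and 100% = benzethonium chloride 70 µM positive control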); details: K562-ABCB6 porphyrin accumulation, 1 h, at 10 µM, stronger effect = higher value
Chain of ATP-binding cassette sub-family B member 6 (Homo sapiens) (Q9NP58 whole entry, looked up): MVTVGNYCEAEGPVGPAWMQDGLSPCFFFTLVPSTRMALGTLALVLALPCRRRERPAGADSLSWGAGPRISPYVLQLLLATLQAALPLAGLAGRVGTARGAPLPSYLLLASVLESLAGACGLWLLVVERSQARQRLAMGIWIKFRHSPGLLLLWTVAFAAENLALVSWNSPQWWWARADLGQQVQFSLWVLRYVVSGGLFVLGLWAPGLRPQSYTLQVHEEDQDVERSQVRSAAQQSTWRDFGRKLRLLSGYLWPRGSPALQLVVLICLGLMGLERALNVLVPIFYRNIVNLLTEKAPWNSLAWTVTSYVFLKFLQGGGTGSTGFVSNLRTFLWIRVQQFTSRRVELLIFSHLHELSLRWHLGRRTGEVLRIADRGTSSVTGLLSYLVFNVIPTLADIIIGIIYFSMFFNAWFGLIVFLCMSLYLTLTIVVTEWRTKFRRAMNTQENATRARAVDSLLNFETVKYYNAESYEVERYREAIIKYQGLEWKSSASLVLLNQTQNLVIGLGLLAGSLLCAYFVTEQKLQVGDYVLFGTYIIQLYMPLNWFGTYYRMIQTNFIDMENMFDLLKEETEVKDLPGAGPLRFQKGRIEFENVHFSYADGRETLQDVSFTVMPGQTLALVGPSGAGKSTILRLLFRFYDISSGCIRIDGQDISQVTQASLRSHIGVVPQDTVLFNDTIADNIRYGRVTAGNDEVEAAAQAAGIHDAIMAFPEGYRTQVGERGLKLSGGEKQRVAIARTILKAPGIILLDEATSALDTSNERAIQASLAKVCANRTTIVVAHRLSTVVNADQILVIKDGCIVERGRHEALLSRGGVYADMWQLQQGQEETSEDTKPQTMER

Compound	percent of DMSO control GFP [1]	GFP response vs DMSO [2]	percent response of DMSO control [3]	GFP response vs DMSO [4]	double positive events [5] [%]	vesicle binding response [5]	inhibition [6]	aptamer binding inhibition [7]	response [8]	inhibition [9]	response [10]	binding (% of control) [11]	efflux inhibition (fraction of control) [12]	differentiation response [13]	superoxide response (% of plate) [14]	inhibition [15]
Cc1ccc2[nH]c3c(c2c1)CN(C(=O)CN1CCSCC1)CC3	100% (inactive)	93% (inactive)	101% (inactive)	102% (inactive)	60.8	66.8% (inactive)	-51.3% (inactive)	0% (inactive)	-263% (inactive)	-3.3% (inactive)	0.82% (inactive)	439% (inactive)	-0.04 (inactive)	28.6% (inactive)		
CCOC(=O)c1c(C)oc2cc(Br)c(OC(C)C(=O)OCC)cc12 (centres undefined)	95% (inactive)	119% (inactive)	102% (inactive)	84.7% (inactive)	60.7	238% (inactive)	2.58% (inactive)	7% (inactive)	4% (inactive)	1.62% (inactive)	-3.94% (inactive)	101% (inactive)	-0.31 (inactive)	-1.64% (inactive)	93% (inactive)	12% (inactive)
COc1ccc(Cc2nc(-c3ccc(Br)cc3)no2)cc1	100% (inactive)	103% (inactive)	101% (inactive)	95.3% (inactive)	40		-12.9% (inactive)	-1% (inactive)	-5.31% (inactive)	58.9% (active)	-2.85% (inactive)	99.3% (inactive)	0.14 (inactive)	48.1% (inactive)	117% (inactive)	-4% (inactive)
CCN1CCN(C(=O)N[C@@H](C(=O)N[C@@H]2C(=O)N3[C@@H]2SC(C)(C)[C@@H]3C(=O)O)c2ccccc2)C(=O)C1=O	94.4% (inactive)	122% (inactive)	103% (inactive)	74.3% (inactive)	69.1	138% (inactive)	-5.18% (inactive)	2% (inactive)	-5.92% (inactive)	3.29% (inactive)	1.38% (inactive)	103% (inactive)	0.16 (inactive)	3.28% (inactive)	109% (inactive)	7% (inactive)
N=C(N)c1ccc(OCCCCCOc2ccc(C(=N)N)cc2)cc1	107% (inactive)	105% (inactive)	96.5% (inactive)	110% (inactive)	53.8		-7.79% (inactive)	-23% (inactive)	20.7% (inactive)	-15.3% (inactive)	-1.89% (inactive)	112% (inactive)	0.285 (inactive)	8.59% (inactive)	98% (inactive)	9% (inactive)
CCOc1ccc(C(=O)Nc2ccc(N3CCN(C(C)=O)CC3)cc2)cc1[N+](=O)[O-]	93% (inactive)	106% (inactive)	115% (inactive)	78.7% (inactive)	68.5	210% (inactive)	3.55% (inactive)	3% (inactive)	-6.75% (inactive)	-0.46% (inactive)	0.55% (inactive)	99.4% (inactive)	0.27 (inactive)	-1.64% (inactive)	100% (inactive)	11% (inactive)
CN(C)CCOc1ccc(Cl)cc1C(C)(C)C	103% (inactive)	98.5% (inactive)	105% (inactive)	122% (inactive)	40.5		7.76% (inactive)	-1% (inactive)	-20.4% (inactive)	-1.49% (inactive)	-1.18% (inactive)	99.5% (inactive)	0.05 (inactive)	-16.8% (inactive)	105% (inactive)	5% (inactive)
O=c1c2ccccc2nnn1Cc1cccc2ccccc12	89.1% (inactive)	105% (inactive)	103% (inactive)	78.7% (inactive)	61	217% (inactive)	-13.9% (inactive)	1% (inactive)	-3.06% (inactive)	-7.09% (inactive)	3.28% (inactive)	99% (inactive)	-0.2 (inactive)	-0.82% (inactive)	103% (inactive)	13% (inactive)
Nc1c2c(nc3ccccc13)CCCC2	89.5% (inactive)	112% (inactive)	99.2% (inactive)	69.9% (inactive)	68.9	258% (inactive)	1.61% (inactive)	2% (inactive)	-14.3% (inactive)	3.69% (inactive)	7.21% (inactive)	104% (inactive)	0.05 (inactive)	-5.73% (inactive)	105% (inactive)	11% (inactive)
O=C(CCCN1CCC(O)(c2ccc(Cl)cc2)CC1)c1ccc(F)cc1	101% (inactive)	99.3% (inactive)	91.9% (inactive)	86.8% (inactive)	62.6	48.6% (inactive)	9.92% (inactive)	-3% (inactive)	-2.5% (inactive)	13.3% (inactive)	-1.24% (inactive)	105% (inactive)	0.27 (inactive)	15.9% (inactive)		21% (inactive)
